High-throughput results (PubChem BioAssay)
HT1080-NT tox = qHTS for induction of synthetic lethality in tumor cells producing 2HG: qHTS for the HT-1080-NT fibrosarcoma cell line. HT-1080-NT fibrosarcoma viability, CellTiter-Glo ATP luminescence, 48 h. 360,000 compounds, 1.6% hits. Potency, µM (top dose mostly 46.1 µM), for the others: at the highest dose activity, negative = less viability, actives largely listed as cytotoxic;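 further: NT is the 2HG producing partner of a matched IDH1 knockdown line; potency means the concentration at half of the fitted maximal effect; 0% = DMSO-treated cells and -100% = media-only wells without cells; nearly all actives have a fitted effect of over 55% in size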
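Viability of the 2HG-overproducing fibrosarcoma line after 48 hours of compound exposure at 37 degrees C was determined by luminescence with CellTiter-Glo, and concentration-effect curves were then fitted and categorized.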
DT40 TDP1 CPT = qHTS for Inhibitors of human tyrosyl-DNA phosphodiesterase 1 (TDP1): qHTS in cells in presence of CPT; chicken DT40 Tdp1-/-;hTDP1 cells + 20 nM CPT, ATP luminescence, 48 h; Potency, µM (top dose mostly 46.2 µM), for inactives: at the highest dose activity change, negative = growth inhibition, actives largely listed as inhibitors; 420,000 compounds, 12% hits; AID 686979, 2013; further: potency means the concentration at half of the fitted maximal effect; nearly all actives have a fitted effect of over 55% in size
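Cell growth measured by CellTiter-Glo luminescence after a minimum 48 h, 37 C compound exposure with 20 nM CPT in Tdp1-knockout DT40 cells stably expressing hTDP1, seeded 400/well; qHTS titration format.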
IL1B secr inh = qHTS for Inhibitors of Inflammasome Signaling: IL-1-beta AlphaLISA Primary Screen | 360,000 compounds, 4.7% hits | THP-1 LPS/ATP IL-1B secretion, AlphaLISA, 16 h; active compounds read low | AID 743279, 2014 | activity change, % at 57.5 µM; in the data active means activity change below about -50%; inconclusive means mostly about -30% to -49%
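Secreted IL-1B measured by AlphaLISA bead assay after 16 h compound exposure of THP-1 cells; compounds (final up to 57.5 uM) added 1 h before LPS (250 ng/mL) and ATP (1.25 mM) stimulation; lower signal means less secretion.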
HT1080 IDH1KD tx = qHTS for induction of synthetic lethality in tumor cells producing 2HG: qHTS for the HT-1080-IDH1KD cell line | HT-1080 IDH1 knockdown viability, ATP luminescence, 48 h | 360,000 compounds, 2% hits | AID 686971, 2013 | Potency, µM (series often up to 46.1 µM), inactives show at the highest dose activity, negative = toxicity, usual class: cytotoxic;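 further: potency means the concentration at half of the fitted maximal effect; 0% = DMSO wells and -100% = cell-free medium wells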
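In this qHTS, HT-1080 cells depleted of IDH1 are exposed for 48 h at 37 °C to compound titrations. Toxicity is scored from CellTiter-Glo luminescence, with DMSO as full viability and medium alone as none.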
DT40 TDP1 no CPT = qHTS for Inhibitors of human tyrosyl-DNA phosphodiesterase 1 (TDP1): qHTS in cells in absence of CPT; DT40 Tdp1-/- hTDP1 cells, no CPT, ATP luminescence, 48 h; Potency, µM (highest dose often 46.2 µM), without a hit: at the highest dose activity change, negative = growth inhibition, hits mostly inhibitors; 420,000 compounds, 15% hits; AID 686978, 2013; further: potency means the concentration at half of the fitted maximal effect; nearly all actives have a fitted effect of over 55% in size
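A cellular qHTS used chicken DT40 cells lacking endogenous Tdp1 but carrying stably transfected human TDP1. Compounds were applied without camptothecin, and cell growth kinetics were judged by ATP-dependent luminescence after ≥48 hr.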
ELG1 repair inh = qHTS screen for small molecules that inhibit ELG1-dependent DNA repair in human embryonic kidney (HEK293T) cells expressing luciferase-tagged ELG1. HEK293T ELG1-luciferase reporter, luminescence, 16 h; DNA damage induced by 5-fluorouridine. Potency, µM (highest dose often 46.1 µM), for the others: top-dose activity change, negative = inhibition, hits mostly inhibitors. 330,000 compounds, 2.3% hits; further: potency means the concentration at half of the fitted maximal effect; nearly all actives have a fitted effect of over 55% in size
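Reporter activity after DNA damage by 5-fluorouridine is monitored. Compound-treated cells incubate 16 hr at 37 °C, then ONE-Glo is added for 30 min before luminescence reading.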
* hit, by the source's call. A selection: hits, their analogues and other compounds. The true share with any hit is near 19%. Unless noted, the call rests on the fitted dose curve; in most records, active means well fitted curve in the direction sought with a large enough effect; inconclusive means small, poorly fitted or top-dose-only effect, or another doubt; inactive means no such curve, though single readings can be large; an effect the other way counts as inactive or inconclusive. Unless noted, on the % scale 0 is the no-effect control and ±100 the full control effect.

`O=C(Nc1ccc([N+](=O)[O-])cc1)N1CCN(C(=O)C2CCCO2)CC1` (centres undefined) gave HT1080-NT tox -1.5%, DT40 TDP1 CPT 9.8%, IL1B secr inh 1.2, HT1080 IDH1KD tx -1.7%, DT40 TDP1 no CPT 0.9% and ELG1 repair inh -0.5%.
For Cn1c(=O)c(-c2ccc(Cl)cc2)nc2cnc(OCc3ccccc3)nc21 the results were DT40 TDP1 CPT 0.3% and DT40 TDP1 no CPT 11.7%.
`Cc1ccc(-c2noc(CN(C3CCCCC3)S(=O)(=O)c3ccc(Cl)cc3)n2)cc1` gave DT40 TDP1 CPT 25.9µM* and DT40 TDP1 no CPT inconclusive.
O=[N+]([O-])c1ccc(CN2CC(N3CCC(Cc4ccccc4)CC3)CS2(=O)=O)cc1 (centres undefined) was read as HT1080-NT tox -8.7%, DT40 TDP1 CPT 16.4µM*, IL1B secr inh 6.0, HT1080 IDH1KD tx -5.7% and DT40 TDP1 no CPT 16.4µM*.
`CC(C)(C)N1CC(c2nc3ccccc3n2CCOc2ccccc2)CC1=O` (centres undefined) gave HT1080-NT tox -2.6%, DT40 TDP1 CPT inconclusive, IL1B secr inh -18.6, HT1080 IDH1KD tx -5.2%, DT40 TDP1 no CPT inconclusive and ELG1 repair inh 0.9%.
Screening COc1ccccc1NC(=O)C1=C(C)Nc2nc(SCc3ccccc3)nn2C1c1cccnc1 (centres undefined) returned DT40 TDP1 CPT 20.6µM* and DT40 TDP1 no CPT inconclusive.
O=C(CNCc1ccccn1)N1CCc2ccccc2C1 was read as HT1080-NT tox 10.2%, DT40 TDP1 CPT 0.8%, IL1B secr inh 4.3, HT1080 IDH1KD tx inconclusive, DT40 TDP1 no CPT -10.1% and ELG1 repair inh 0.0%.
For CC(C)(C)OC(=O)N1CCC(NC(=O)c2ncn(Cc3ccccc3)c2C(=O)NC2CCN(C(=O)OC(C)(C)C)CC2)CC1 the results were HT1080-NT tox -1.1%, DT40 TDP1 CPT 23.1µM*, IL1B secr inh -17.5, HT1080 IDH1KD tx -3.8%, DT40 TDP1 no CPT inconclusive and ELG1 repair inh inconclusive.
`CNC(=O)/C(C#N)=C/c1c(N2CCN(c3cccc(Cl)c3)CC2)nc2c(C)cccn2c1=O` gave HT1080-NT tox 15.2%, DT40 TDP1 CPT inconclusive, IL1B secr inh -66.3*, HT1080 IDH1KD tx 0.3%, DT40 TDP1 no CPT 11.6µM* and ELG1 repair inh 20.6µM*.
`CCOC(=O)N1CCN(C(=O)c2ccc3c(=O)n(CCc4ccccc4)c(=O)[nH]c3c2)CC1` gave HT1080-NT tox -19.7%, DT40 TDP1 CPT inconclusive, IL1B secr inh 15.1, HT1080 IDH1KD tx -4.7%, DT40 TDP1 no CPT -26.5% and ELG1 repair inh -13.6%.
`Cc1cnc(C)c(Nc2nc(C(N)CCc3ccccc3)cs2)n1` (centres undefined) gave HT1080-NT tox inconclusive, DT40 TDP1 CPT 16.4µM*, IL1B secr inh -25.3, HT1080 IDH1KD tx inconclusive and DT40 TDP1 no CPT 18.4µM*.
For O=C(COCc1cc(-c2ccco2)on1)Nc1cccc(O)c1 the results were DT40 TDP1 CPT -25.5% and DT40 TDP1 no CPT -20.7%.
`Cc1ccc2oc(C(=O)N(Cc3ccc(N(C)C)cc3)CC3CCCO3)c(C)c2c1` (centres undefined) gave HT1080-NT tox -0.9%, DT40 TDP1 CPT inconclusive, IL1B secr inh -24.3, HT1080 IDH1KD tx -8.9%, DT40 TDP1 no CPT 18.4µM* and ELG1 repair inh inconclusive.
COc1ccc(CN2CC[C@H]3C=CC[C@@H](C(=O)NC4CCCCC4)[C@H]3C2=O)cc1OC was read as DT40 TDP1 CPT -22.6% and DT40 TDP1 no CPT -21.5%.
For COc1cccc(-c2nc(C(=O)NCC3CCCO3)cc3c2[nH]c2ccccc23)c1 (centres undefined) the results were HT1080-NT tox inconclusive, DT40 TDP1 CPT 2.59µM*, IL1B secr inh inconclusive, HT1080 IDH1KD tx inconclusive, DT40 TDP1 no CPT 2.31µM* and ELG1 repair inh inconclusive.
For Cc1cccc(OCC(=O)Nc2nnc(S(=O)(=O)N3CCCCCC3)s2)c1 the results were HT1080-NT tox -5.6%, DT40 TDP1 CPT -29.8%, IL1B secr inh -7.5, HT1080 IDH1KD tx -1.9%, DT40 TDP1 no CPT inconclusive and ELG1 repair inh 2.6%.
`C(#Cc1ccccc1)C[N+]1(CC#Cc2cccc3ccccc23)CCCC1` gave HT1080-NT tox inconclusive, DT40 TDP1 CPT 0.651µM*, IL1B secr inh -62.4*, HT1080 IDH1KD tx inconclusive, DT40 TDP1 no CPT 0.058µM* and ELG1 repair inh -15.7%.
For Cc1coc2c(C)c3oc(=O)c(CCC(=O)NCCc4ccc(Cl)cc4)c(C)c3cc12 the results were DT40 TDP1 CPT inconclusive and DT40 TDP1 no CPT 11.6µM*.
`CCC(=O)Nc1ccc(F)c(Cl)c1` gave HT1080-NT tox 8.0%, DT40 TDP1 CPT -3.7%, IL1B secr inh 7.4, HT1080 IDH1KD tx 3.2%, DT40 TDP1 no CPT -5.9% and ELG1 repair inh 6.6%.
Screening CC1NC(=O)NC1CCCCCC(=O)Nc1ccc(F)c(Cl)c1 (centres undefined) returned HT1080-NT tox -0.9%, DT40 TDP1 CPT 5.6%, IL1B secr inh -115.7*, HT1080 IDH1KD tx -5.0%, DT40 TDP1 no CPT -20.9% and ELG1 repair inh -4.4%.
`O=C1NC(Cc2ccccc2)c2nc3ccccc3c(=O)n2-c2cc(Cl)ccc21` (centres undefined) gave ELG1 repair inh 13.3%.
CCOc1cc(C2c3c(oc4cc(C)c(Cl)cc4c3=O)C(=O)N2Cc2ccco2)ccc1O (centres undefined) was read as HT1080-NT tox -2.8%, DT40 TDP1 CPT 18.4µM*, IL1B secr inh 10.3, HT1080 IDH1KD tx 14.3%, DT40 TDP1 no CPT 16.4µM* and ELG1 repair inh inconclusive.
